Test results: PubChem BioAssay (EPA / NIEHS)
Where “and” joins values, the source holds several entries; their conditions need not be identical. Identical values can stand only once. Records with an inconclusive call do not appear. Some compounds were tested as several samples or in several runs, with calls that do not always agree. Calls of active or inactive are those of the source. How the source made its calls: active means hit-call score of the fitted dose curve at least 0.9, where 1 is the maximum; inconclusive means response in the unintended direction; inactive means score below 0.9.

Legend:
[1] = molecular target: mouse Peroxisome Proliferator-activated Receptor gamma (PPARg), Pparg (gene 19016) (UniProt P37238); test: ATG_mPPARg_XSP1: Attagene TRANS-FACTORIAL Multi-Species (XSP1) HepG2 Assay for mouse Peroxisome Proliferator-activated Receptor gamma (PPARg) (AID 2283802)
Summary of the method: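 Readout is reporter mRNA induction, measured by RT-PCR with 6-FAM labelling, HpaI digestion and capillary electrophoresis, 24 h post-dose relative to DMSO. Transient multi-reporter transfection of human HepG2 with mouse PPARg–GAL4 fusion; 3 nM 6-alpha-fluorotestosterone included.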

[2] = molecular target: Nuclear receptor subfamily 1 group I member 2 (Mus musculus) (UniProt O54915); test: ATG_mPXR_XSP1: Attagene TRANS-FACTORIAL Multi-Species (XSP1) HepG2 Assay for mouse Pregnane X Receptor (PXR) (AID 2283803)
Summary of the method: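 Transiently transfected HepG2 cells expressing a receptor-Gal4 chimera drive a GAL4-UAS reporter; 3 nM 6-alpha-fluorotestosterone included. Reporter mRNA read 24 h post-dose by RT-PCR and capillary electrophoresis; gain of signal relative to DMSO.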

[3] = molecular target: zebrafish Thyroid Hormone Receptor beta (TRb), thrb (gene 30607) (UniProt Q9PVE4); test: ATG_zfTRb_XSP1: Attagene TRANS-FACTORIAL Multi-Species (XSP1) HepG2 Assay for zebrafish Thyroid Hormone Receptor beta (TRb) (AID 2283809)
Summary of the method: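 HepG2 cells transiently transfected with multiplexed GAL4-UAS reporter units expressing chimeric zebrafish TRb–Gal4. Dosed 24 h with 3 nM 6-alpha-fluorotestosterone present; reporter mRNA measured by RT-PCR, HpaI digestion and capillary electrophoresis; gain of signal versus DMSO.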

[4] = ATG_XTT_Cytotoxicity_XSP1: Cytotoxicity Assessment in the Attagene TRANS-FACTORIAL Multi-Species (XSP1) HepG2 Assay (AID 2283810)
Summary of the method: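 XTT viability readout taken at 24 hours post-dosing in HepG2 liver cells co-treated with 3 nM 6-alpha-fluorotestosterone. Signal loss relative to DMSO controls reflects cytotoxicity.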

[5] = ATG_M_06_XSP2: Attagene TRANS-FACTORIAL Multi-Species (XSP2) HepG2 Assay for M06 Transcription Factor (Internal Marker) (AID 2283811);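 further: internal background marker reporter mRNA measured by RT-PCR and capillary electrophoresis; hits are increases in signal above the DMSO baseline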
Summary of the method: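 Readout: fluorescent reporter-mRNA peaks by capillary electrophoresis after RT-PCR and HpaI digest, scored upward relative to DMSO. Transfected HepG2, 24 h chemical exposure, with 3 nM 6-alpha-fluorotestosterone and 1.5 nM norgestrel added.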

[6] = tested on: turtle Estrogen Receptor (ERa), gene 101933533; test: ATG_trERa_XSP2: Attagene TRANS-FACTORIAL Multi-Species (XSP2) HepG2 Assay for turtle Estrogen Receptor (ERa) (AID 2283812);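 further: actives raise reporter signal above DMSO so AC50 reflects agonist activity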
Summary of the method: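 Readout is reporter mRNA quantified by RT-PCR with capillary electrophoresis after 24 h compound exposure, increase relative to DMSO. Uses transiently transfected human HepG2 liver cells carrying a chimeric turtle ERa-Gal4 receptor driving GAL4-UAS reporters.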

[7] = molecular target: Estrogen receptor beta (Homo sapiens) (UniProt Q92731); test: ATG_hERb_XSP2: Attagene TRANS-FACTORIAL Multi-Species (XSP2) HepG2 Assay for human Estrogen Receptor (ERb) (AID 2283813);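 further: actives raise reporter mRNA above DMSO so AC50 reflects agonist induction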
Summary of the method: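 Transient TRANS reporter system in HepG2: after 24 h of chemical, RNA is reverse-transcribed, reporter cDNA amplified, FAM-labelled and sized by capillary electrophoresis. Induction of the human ERb-Gal4 reporter is measured relative to DMSO.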

[8] = molecular target: GAL4 Transcription Factor (Internal Marker), GAL4 (gene 855828) (UniProt P04386); test: ATG_GAL4_XSP2: Attagene TRANS-FACTORIAL Multi-Species (XSP2) HepG2 Assay for GAL4 Transcription Factor (Internal Marker) (AID 2283814);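 further: GAL4 reporter mRNA background control in MRTU transfected cells not a receptor target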
Summary of the method: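 Background-control readout: gain-of-signal fitted against DMSO. After 24 h exposure of transfected HepG2 (MRTU, GAL4-UAS reporters; 3 nM 6-alpha-fluorotestosterone, 1.5 nM norgestrel present), transcripts quantified by RT-PCR and capillary electrophoresis fluorescence.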

[9] = tested on: turtle Androgen Receptor (AR), gene 101947425; test: ATG_trAR_XSP2: Attagene TRANS-FACTORIAL Multi-Species (XSP2) HepG2 Assay for turtle Androgen Receptor (AR) (AID 2283815)
Summary of the method: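 Reporter transcripts were quantified via RT-PCR and capillary electrophoresis and fitted upward against DMSO. Transiently transfected human HepG2 cells carrying NR-Gal4 chimeras were exposed 24 h, with 3 nM 6-alpha-fluorotestosterone plus 1.5 nM norgestrel added.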

[10] = molecular target: zebrafish Estrogen Receptor (ER1), esr1 (gene 259252) (UniProt P57717); test: ATG_zfER1_XSP2: Attagene TRANS-FACTORIAL Multi-Species (XSP2) HepG2 Assay for zebrafish Estrogen Receptor (ER1) (AID 2283816)
Summary of the method: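 After 24 h compound exposure, RNA from transfected HepG2 cells was reverse-transcribed and reporter transcripts resolved by capillary electrophoresis. The TRANS format reads exogenous zebrafish ER1-Gal4 chimera activity on GAL4-UAS elements; gain of signal against DMSO.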

[11] = molecular target: chicken Estrogen Receptor (ERa), ESR1 (gene 396099) (UniProt P06212); test: ATG_chERa_XSP2: Attagene TRANS-FACTORIAL Multi-Species (XSP2) HepG2 Assay for chicken Estrogen Receptor (ERa) (AID 2283817);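 further: actives raise reporter signal above DMSO so AC50 reflects ER activation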
Summary of the method: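 Readout: fluorescent reporter-transcript fragments resolved by capillary electrophoresis after RT-PCR and HpaI cut. Chicken ERa-Gal4 fusion in transiently transfected HepG2, dosed for 24 h; activity taken as increase over DMSO baseline.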

[12] = tested on: zebrafish Estrogen Receptor (ER2a), gene 317734; test: ATG_zfER2a_XSP2: Attagene TRANS-FACTORIAL Multi-Species (XSP2) HepG2 Assay for zebrafish Estrogen Receptor (ER2a) (AID 2283818);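 further: hits raise reporter mRNA so AC50 reflects activation of zebrafish ER2a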
Summary of the method: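 Multiplexed trans-reporter readout: RT-PCR then capillary electrophoresis of reporter transcripts after 24 h compound treatment. Human HepG2 carries transfected zebrafish ER2a-Gal4 chimera; 3 nM 6-alpha-fluorotestosterone plus 1.5 nM norgestrel present. Induction scored against DMSO.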

[13] = tested on: chicken Androgen Receptor (AR), gene 422165; test: ATG_chAR_XSP2: Attagene TRANS-FACTORIAL Multi-Species (XSP2) HepG2 Assay for chicken Androgen Receptor (AR) (AID 2283819);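 further: hits raise reporter mRNA above DMSO so potency is for activation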
Summary of the method: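 Readout is reporter mRNA induction via RT-PCR/capillary electrophoresis after 24 h chemical exposure, positive direction relative to DMSO. Transiently transfected HepG2 express chimeric chicken AR–GAL4; AR stimulated by 3 nM 6-alpha-fluorotestosterone and 1.5 nM norgestrel.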

[14] = tested on: frog Estrogen Receptor (ER), gene 398734; test: ATG_frER1_XSP2: Attagene TRANS-FACTORIAL Multi-Species (XSP2) HepG2 Assay for frog Estrogen Receptor (ER) (AID 2283821);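 further: hits raise reporter mRNA above DMSO baseline so potency means agonist or activator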
Summary of the method: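 Reporter mRNA induction, detected as fluorescence after RT-PCR and capillary electrophoresis, is the endpoint; activity is fitted upward against DMSO. Cells are human liver HepG2 carrying transfected NR-Gal4 chimeras with GAL4-UAS-driven reporters, harvested 24 h post-dosing.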

[15] = molecular target: frog Thyroid hormone Receptor alpha (TRa), thra-a (gene 397942) (UniProt P15204); test: ATG_frTRa_XSP1: Attagene TRANS-FACTORIAL Multi-Species (XSP1) HepG2 Assay for frog Thyroid hormone Receptor alpha (TRa) (AID 2283804)
Summary of the method: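 Reporter transcript induction, measured by RT-PCR with 6-FAM labelling and capillary electrophoresis, 24 hr after dosing transiently transfected HepG2 cells expressing a frog TRa-GAL4 fusion; medium contained 3 nM 6-alpha-fluorotestosterone; increase over DMSO scored.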

[16] = tested on: turtle Thyroid Hormone Receptor, alpha (TRa), gene 101949057; test: ATG_trTRa_XSP1: Attagene TRANS-FACTORIAL Multi-Species (XSP1) HepG2 Assay for turtle Thyroid Hormone Receptor, alpha (TRa) (AID 2283806)
Summary of the method: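 After 24 h chemical exposure, reporter transcripts were measured by RT-PCR with fluorescent primer extension, HpaI digestion and capillary electrophoresis. Cells were transiently transfected HepG2 expressing exogenous NR-Gal4 chimeras; medium contained 3 nM 6-alpha-fluorotestosterone; fitted upward relative to DMSO.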

[17] = molecular target: zebrafish Thyroid Hormone Receptor alpha (TRa), thraa (gene 30670) (UniProt Q98867); test: ATG_zfTRa_XSP1: Attagene TRANS-FACTORIAL Multi-Species (XSP1) HepG2 Assay for zebrafish Thyroid Hormone Receptor alpha (TRa) (AID 2283807)
Summary of the method: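 Reporter transcripts driven by a chimeric zebrafish TRa–Gal4 protein were measured by RT-PCR with fluorescent labelling and capillary electrophoresis. These came from transiently transfected HepG2 cells after 24 h chemical exposure, with 3 nM 6-alpha-fluorotestosterone added; baseline was DMSO.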

[18] = tested on: zebrafish Peroxisome Proliferator-activated Receptor gamma (PPARg), gene 557037; test: ATG_zfPPARg_XSP1: Attagene TRANS-FACTORIAL Multi-Species (XSP1) HepG2 Assay for zebrafish Peroxisome Proliferator-activated Receptor gamma (PPARg) (AID 2283801)
Summary of the method: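 Trans-activation readout of chimeric zebrafish PPARg–GAL4 in transiently transfected human HepG2 cells, 24 h chemical exposure (medium includes 3 nM 6-alpha-fluorotestosterone). Reporter transcripts measured by RT-PCR and capillary electrophoresis, fitted as gain over DMSO.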

[19] = molecular target: human Thyroid hormone Receptor alpha (TRa), THRA (gene 7067) (UniProt P10827); test: ATG_hTRa_XSP1: Attagene TRANS-FACTORIAL Multi-Species (XSP1) HepG2 Assay for human Thyroid hormone Receptor alpha (TRa) (AID 2283805)
Summary of the method: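 Reporter transcripts from the human TRa-Gal4 TRANS unit quantified by RT-PCR, fluorescent labeling and capillary electrophoresis after 24 hours of chemical exposure in transfected HepG2 cells; medium contains 3 nM 6-alpha-fluorotestosterone. Positive direction fit against DMSO.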

[20] = molecular target: human Thyroid hormone Receptor beta (TRb), THRB (gene 7068) (UniProt P10828); test: ATG_hTRb_XSP1: Attagene TRANS-FACTORIAL Multi-Species (XSP1) HepG2 Assay for human Thyroid hormone Receptor beta (TRb) (AID 2283808)
Summary of the method: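 Readout is reporter mRNA induction measured by RT-PCR, fluorescent labelling and capillary electrophoresis, fitted upward relative to DMSO. Transiently transfected human HepG2 cells expressing NR-Gal4 chimeras were dosed for 24 h, medium containing 3 nM 6-alpha-fluorotestosterone.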

Measured: AC50

zebrafish Estrogen Receptor (ER1), esr1 (gene 259252), sequence (P57717 whole entry, looked up, the tested form may be a part): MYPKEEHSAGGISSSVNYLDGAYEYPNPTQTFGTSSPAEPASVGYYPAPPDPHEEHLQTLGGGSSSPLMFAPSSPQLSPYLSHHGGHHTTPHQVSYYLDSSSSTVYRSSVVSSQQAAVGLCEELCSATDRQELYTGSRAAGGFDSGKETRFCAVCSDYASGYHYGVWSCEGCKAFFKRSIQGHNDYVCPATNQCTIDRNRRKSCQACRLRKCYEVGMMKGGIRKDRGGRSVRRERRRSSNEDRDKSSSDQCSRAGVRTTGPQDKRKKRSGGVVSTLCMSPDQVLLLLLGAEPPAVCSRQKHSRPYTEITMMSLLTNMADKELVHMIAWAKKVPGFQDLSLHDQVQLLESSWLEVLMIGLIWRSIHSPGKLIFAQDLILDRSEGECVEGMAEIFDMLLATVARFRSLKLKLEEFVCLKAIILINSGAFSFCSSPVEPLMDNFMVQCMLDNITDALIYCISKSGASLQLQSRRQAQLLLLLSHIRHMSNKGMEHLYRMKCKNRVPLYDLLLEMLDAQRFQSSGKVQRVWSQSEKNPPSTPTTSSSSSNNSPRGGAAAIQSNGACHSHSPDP
GAL4 Transcription Factor (Internal Marker), GAL4 (gene 855828), sequence (P04386 whole entry, looked up, the tested form may be a part): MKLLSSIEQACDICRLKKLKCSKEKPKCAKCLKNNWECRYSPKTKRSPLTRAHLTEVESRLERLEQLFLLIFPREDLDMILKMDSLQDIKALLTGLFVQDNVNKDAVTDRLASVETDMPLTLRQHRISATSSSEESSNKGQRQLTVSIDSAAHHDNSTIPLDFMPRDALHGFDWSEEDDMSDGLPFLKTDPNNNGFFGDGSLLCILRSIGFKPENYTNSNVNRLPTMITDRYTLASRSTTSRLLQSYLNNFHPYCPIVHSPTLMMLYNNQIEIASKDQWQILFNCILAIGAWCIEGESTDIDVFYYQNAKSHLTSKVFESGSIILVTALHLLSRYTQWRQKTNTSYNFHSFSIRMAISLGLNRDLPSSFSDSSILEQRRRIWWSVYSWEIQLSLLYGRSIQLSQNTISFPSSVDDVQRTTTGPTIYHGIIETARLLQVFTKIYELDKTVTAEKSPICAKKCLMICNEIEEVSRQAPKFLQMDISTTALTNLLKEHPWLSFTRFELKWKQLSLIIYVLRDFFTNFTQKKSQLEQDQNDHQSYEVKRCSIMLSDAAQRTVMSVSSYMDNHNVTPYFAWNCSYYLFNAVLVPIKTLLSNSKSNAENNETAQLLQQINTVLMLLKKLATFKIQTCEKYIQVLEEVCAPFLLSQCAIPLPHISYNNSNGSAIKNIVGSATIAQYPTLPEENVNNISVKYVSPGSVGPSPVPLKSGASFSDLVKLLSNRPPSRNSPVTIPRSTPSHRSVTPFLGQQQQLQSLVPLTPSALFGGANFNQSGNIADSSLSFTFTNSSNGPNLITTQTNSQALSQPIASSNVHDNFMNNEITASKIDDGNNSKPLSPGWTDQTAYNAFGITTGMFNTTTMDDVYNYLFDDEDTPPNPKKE
Estrogen receptor beta (Homo sapiens), sequence (Q92731 whole entry, looked up, the tested form may be a part): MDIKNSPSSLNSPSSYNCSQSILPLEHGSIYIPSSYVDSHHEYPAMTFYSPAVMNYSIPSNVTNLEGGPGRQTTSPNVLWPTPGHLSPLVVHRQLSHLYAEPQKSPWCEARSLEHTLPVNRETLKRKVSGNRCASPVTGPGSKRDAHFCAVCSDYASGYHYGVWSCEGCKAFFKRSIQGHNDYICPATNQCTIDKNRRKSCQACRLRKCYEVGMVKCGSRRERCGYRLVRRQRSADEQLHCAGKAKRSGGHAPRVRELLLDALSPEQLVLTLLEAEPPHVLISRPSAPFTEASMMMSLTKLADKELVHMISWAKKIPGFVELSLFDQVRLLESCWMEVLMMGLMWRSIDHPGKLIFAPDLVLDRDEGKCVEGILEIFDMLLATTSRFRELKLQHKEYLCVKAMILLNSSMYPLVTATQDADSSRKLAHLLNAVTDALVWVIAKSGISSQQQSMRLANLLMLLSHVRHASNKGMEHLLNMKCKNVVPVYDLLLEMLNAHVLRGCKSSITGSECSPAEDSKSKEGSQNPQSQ
chicken Estrogen Receptor (ERa), ESR1 (gene 396099), sequence (P06212 whole entry, looked up, the tested form may be a part): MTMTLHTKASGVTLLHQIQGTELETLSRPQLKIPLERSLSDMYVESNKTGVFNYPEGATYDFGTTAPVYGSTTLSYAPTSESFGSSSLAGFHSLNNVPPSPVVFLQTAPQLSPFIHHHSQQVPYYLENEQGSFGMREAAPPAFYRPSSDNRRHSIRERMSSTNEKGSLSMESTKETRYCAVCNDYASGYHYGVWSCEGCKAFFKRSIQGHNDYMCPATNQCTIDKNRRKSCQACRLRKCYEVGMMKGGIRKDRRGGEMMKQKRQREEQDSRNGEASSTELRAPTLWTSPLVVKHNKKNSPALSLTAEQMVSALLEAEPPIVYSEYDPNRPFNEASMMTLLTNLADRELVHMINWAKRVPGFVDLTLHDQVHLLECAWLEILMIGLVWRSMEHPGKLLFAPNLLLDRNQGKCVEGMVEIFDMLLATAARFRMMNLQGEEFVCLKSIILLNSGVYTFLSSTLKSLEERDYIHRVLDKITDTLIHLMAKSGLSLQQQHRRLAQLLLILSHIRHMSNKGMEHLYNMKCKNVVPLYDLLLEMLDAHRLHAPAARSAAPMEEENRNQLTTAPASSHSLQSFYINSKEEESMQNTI
frog Thyroid hormone Receptor alpha (TRa), thra-a (gene 397942), sequence (P15204 whole entry, looked up, the tested form may be a part): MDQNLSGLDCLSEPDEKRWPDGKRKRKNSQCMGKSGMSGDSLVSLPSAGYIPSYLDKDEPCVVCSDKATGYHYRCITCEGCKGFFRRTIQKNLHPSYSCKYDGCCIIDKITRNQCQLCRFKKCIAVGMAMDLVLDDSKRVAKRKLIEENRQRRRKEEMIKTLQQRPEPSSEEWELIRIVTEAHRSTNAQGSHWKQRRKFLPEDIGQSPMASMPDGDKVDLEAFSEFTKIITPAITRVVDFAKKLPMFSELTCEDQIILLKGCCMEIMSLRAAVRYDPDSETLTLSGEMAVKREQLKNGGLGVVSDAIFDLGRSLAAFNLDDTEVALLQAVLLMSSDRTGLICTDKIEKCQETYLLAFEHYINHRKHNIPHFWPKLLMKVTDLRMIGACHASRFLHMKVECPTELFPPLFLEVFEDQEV
zebrafish Thyroid Hormone Receptor beta (TRb), thrb (gene 30607), sequence (Q9PVE4 whole entry, looked up, the tested form may be a part): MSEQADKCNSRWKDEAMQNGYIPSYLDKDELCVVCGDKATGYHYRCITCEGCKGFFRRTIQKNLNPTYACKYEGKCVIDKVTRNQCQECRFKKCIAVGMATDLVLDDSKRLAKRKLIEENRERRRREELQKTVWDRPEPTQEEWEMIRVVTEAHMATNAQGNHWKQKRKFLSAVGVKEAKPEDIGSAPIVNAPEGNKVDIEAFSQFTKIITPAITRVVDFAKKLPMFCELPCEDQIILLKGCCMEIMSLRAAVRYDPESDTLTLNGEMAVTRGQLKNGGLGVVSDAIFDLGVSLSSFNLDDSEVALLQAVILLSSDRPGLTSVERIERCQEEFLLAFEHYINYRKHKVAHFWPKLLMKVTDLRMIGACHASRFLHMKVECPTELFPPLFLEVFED
zebrafish Thyroid Hormone Receptor alpha (TRa), thraa (gene 30670), sequence (Q98867 whole entry, looked up, the tested form may be a part): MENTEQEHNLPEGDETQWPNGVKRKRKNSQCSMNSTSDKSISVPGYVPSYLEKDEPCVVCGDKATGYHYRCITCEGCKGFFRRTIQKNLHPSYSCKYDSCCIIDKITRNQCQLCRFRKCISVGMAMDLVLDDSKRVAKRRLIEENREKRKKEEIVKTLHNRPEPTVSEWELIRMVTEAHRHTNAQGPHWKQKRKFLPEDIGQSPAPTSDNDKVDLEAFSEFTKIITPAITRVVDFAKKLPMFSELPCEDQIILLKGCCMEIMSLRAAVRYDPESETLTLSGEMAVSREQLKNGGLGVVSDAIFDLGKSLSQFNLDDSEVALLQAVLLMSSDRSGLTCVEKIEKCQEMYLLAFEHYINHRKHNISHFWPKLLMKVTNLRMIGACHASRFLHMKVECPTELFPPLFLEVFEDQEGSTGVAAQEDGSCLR
mouse Peroxisome Proliferator-activated Receptor gamma (PPARg), Pparg (gene 19016), sequence (P37238 whole entry, looked up, the tested form may be a part): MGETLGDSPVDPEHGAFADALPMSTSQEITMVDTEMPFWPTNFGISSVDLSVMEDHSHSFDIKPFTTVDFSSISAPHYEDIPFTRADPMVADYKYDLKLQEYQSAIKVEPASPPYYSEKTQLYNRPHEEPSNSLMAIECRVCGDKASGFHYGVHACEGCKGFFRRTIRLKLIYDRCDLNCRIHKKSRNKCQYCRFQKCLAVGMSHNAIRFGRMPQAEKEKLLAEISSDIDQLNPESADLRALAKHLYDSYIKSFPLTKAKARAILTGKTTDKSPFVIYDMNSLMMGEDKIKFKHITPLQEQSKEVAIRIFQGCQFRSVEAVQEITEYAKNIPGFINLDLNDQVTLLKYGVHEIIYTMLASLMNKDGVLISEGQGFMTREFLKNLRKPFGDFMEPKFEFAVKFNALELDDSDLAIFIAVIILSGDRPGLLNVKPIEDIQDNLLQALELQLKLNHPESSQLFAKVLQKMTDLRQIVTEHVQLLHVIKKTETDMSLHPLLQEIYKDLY
Nuclear receptor subfamily 1 group I member 2 (Mus musculus), sequence (O54915 whole entry, looked up, the tested form may be a part): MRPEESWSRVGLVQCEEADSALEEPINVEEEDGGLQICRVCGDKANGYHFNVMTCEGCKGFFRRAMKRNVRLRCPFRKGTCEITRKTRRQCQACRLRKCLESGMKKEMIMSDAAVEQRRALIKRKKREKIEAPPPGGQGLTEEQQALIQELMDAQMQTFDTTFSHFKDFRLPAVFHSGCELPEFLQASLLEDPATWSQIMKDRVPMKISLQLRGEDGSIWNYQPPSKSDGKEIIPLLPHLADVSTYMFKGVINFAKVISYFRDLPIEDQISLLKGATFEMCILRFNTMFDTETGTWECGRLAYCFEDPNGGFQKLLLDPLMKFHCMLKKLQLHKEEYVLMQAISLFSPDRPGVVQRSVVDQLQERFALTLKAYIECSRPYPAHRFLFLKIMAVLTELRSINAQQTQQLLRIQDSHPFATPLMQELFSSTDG

Cc1c2ccccc2c(C)c2c1ccc1ccccc12
active: [1] 13800 nM | [2] 828 nM | [3] 60900 nM | [4] 33200 nM | [6] 1530 nM | [7] 24700 nM | [11] 8.83 µM | [13] 9020 nM | [14] 8.79 µM
inactive: [5] | [8] | [9] | [10] | [12]

O=C(O)Cc1cc(I)c(Oc2ccc(O)c(I)c2)c(I)c1
inactive: [5] | [6] | [7] | [9] | [10] | [11] | [12] | [13] | [14]

CC/C(=C(/CC)c1ccc(O)cc1)c1ccc(O)cc1
inactive: [15] | [16] | [17] | [3] | [4] | [5]
active: [6] 0.138 nM | [10] 1.41 nM | [11] 7.27e-05 µM | [12] 0.243 nM | [14] 0.000213 µM

C[C@]12CC[C@@H]3c4ccc(O)cc4CC[C@H]3[C@@H]1CCC2=O
inactive: [15] | [16] | [17] | [3] | [4] | [5]
active: [6] 5.33 nM | [10] 10.5 nM | [11] 0.00428 µM | [12] 10.3 nM | [14] 0.00726 µM

CC(C)(c1cc(Br)c(O)c(Br)c1)c1cc(Br)c(O)c(Br)c1
active: [18] 9550 nM | [1] 2060 nM | [15] 3790 nM | [19] 3390 nM | [3] 13900 nM
inactive: [2] | [16] | [17] | [20] | [5] | [6] | [7] | [11] | [14]

CC1(C)NC(=O)N(c2ccc([N+](=O)[O-])c(C(F)(F)F)c2)C1=O
inactive: [6] | [7] | [8] | [10] | [11] | [12] | [14]
active: [11] 43 µM | [14] 56.3 µM

O=c1c(-c2ccc(O)cc2)coc2cc(O)cc(O)c12
inactive: [5] | [8] | [9]
active: [6] 213 nM and 25.4 nM | [11] 467 nM and 29.3 nM | [12] 41.6 nM and 4.15 nM | [14] 126 nM and 17.4 nM
